Potency and affinity values are given separately. Active and inactive are the calls of the source.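 How the source made its calls: active means compounds with a fitted half-maximal inhibitory dose at or below ten times their top tested dose; inconclusive means flat curve at 30 to 70% inhibition, or poor fit; inactive means the rest.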

The experiment in a line: fluconazole resistance reversal in C. albicans, dose response, CaCi-2 strain, Alamar Blue, dry powder, set 4 (AID 488943). As to conditions: C. albicans CaCi-2 (fluconazole-resistant clinical isolate) + fluconazole, Alamar Blue growth, 48 h; series mostly up to 6 µM. On the technique in general: The colour change of resazurin is a common sign of viable cells or microbes.
For `Cc1cccc(N2CCN(C(=O)c3ccc(Cl)cc3)CC2)n1`, the result was inactive.

For the molecule `O=S(=O)(c1ccc(Cl)cc1)N1CCN(c2ccnc3cc(Cl)ccc23)CC1`, the outcome was inactive. As to `Cc1cc(N2CCN(C(=O)c3ccc(Cl)cc3)CC2)c2ccccc2n1`, the outcome was inactive. Take `O=C(c1ccc(Cl)cc1)N1CCN(c2ccnc3ccccc23)CC1`: the result was inactive. Turning to `COc1cccc2c(N3CCN(C(=O)c4ccc(Cl)cc4)CC3)cc(C)nc12`, the result was inactive.

For the molecule `CCCCNC(=O)N1CCN(c2ccnc3cc(Cl)ccc23)CC1`, the result was inactive. With `O=C(c1ccc(Cl)cc1)N1CCN(c2cccc(C(F)(F)F)n2)CC1`, the outcome was inactive. The entry for `O=C(c1ccc(Cl)cc1)N1CCN(c2ccncc2)CC1` is “inactive”; for `COc1cccnc1N1CCN(C(=O)c2ccc(Cl)cc2)CC1` it is “inactive”.

For the molecule `O=C(c1ccc(Cl)cc1)N1CCCN(c2ccnc3cc(Cl)ccc23)CC1`, the outcome was inactive. The entry for `COCCC(=O)N1CCN(c2ccnc3cc(Cl)ccc23)CC1` is “inactive”; for `CCCC(=O)N1CCN(c2ccnc3cc(Cl)ccc23)CC1` it is “inactive”; for `CC(C)C(=O)N1CCN(c2ccnc3cc(Cl)ccc23)CC1` it is “inactive”. Then `O=C(c1ccc(Cl)cc1)N1CCNCC1`, with “inactive”. `O=C(C1CC1)N1CCN(c2ccnc3cc(Cl)ccc23)CC1`: the result was inactive. As for `O=C(c1ccc(Cl)cc1)N1CCN(c2cc(C(F)(F)F)nc3ccccc23)CC1`, the outcome was inactive.

For the origin of these results see PubChem BioAssay AID488943 (Broad Institute, 2010).
